Results as given in PubChem BioAssay AID434973 (Sanford-Burnham Center for Chemical Genomics, 2010).
Hit rate of the full screen: of about 330,000 compounds, about 4,900 (1.5%) were called active. The entries come from a sample that favours actives as a whole. Unmarked numbers belong to inactive results.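 How the source made its calls: active means inhibition above about 50% at the single test dose (limit read from the data); inactive means the rest.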

target: Sentrin-specific protease 7 (Homo sapiens) (UniProt Q9BQF6); assay: SENP7 protease inhibitors, primary screen, biochemical, luminescence, uHTS (AID 434973); conditions: recombinant SENP7, Z-RLRGG-aminoluciferin luminescence, 40 min; at 5 µM; active compounds read high;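 further: plate controls were DMSO with enzyme for no effect and no enzyme buffer wells for full effect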

Structure (SMILES)	inhibition
O=S(=O)(NCC1CC1)c1ccc(F)c(Cl)c1	2.72%
CCOc1ccc(C(=O)NCC(=O)N2CCCCCCC2)cc1OCC	6.97%
CC(C)(C)C1CCC(OC(=O)CCC(=O)Nc2ccccc2)CC1 (stereo unspecified)	3.21%
CCOC(=O)c1cnc(Nc2nc3ccccc3o2)nc1CSC(=S)N1CCCCC1	0.449%
O=C(CSc1ncn[nH]1)Nc1ccnc2ccccc12	11.7%
O=[N+]([O-])c1c(NCCO)cc(Sc2nc3ccccc3s2)c2nonc12	79.2% (active)
O=C(Nc1ncccc1O)c1ccc(C(=O)c2ccccc2)cc1	-3.01%
Cc1nnc2n1N=C(c1ccccc1)CS2	-0.787%
O=C(Nc1ccc(Cl)cn1)c1ccc2c(c1)OCCO2	82.6% (active)
C=CCn1c(SCC(=O)c2c(N)n(C)c(=O)n(C)c2=O)nc2sc(CC)cc2c1=O	-1.46%
CCC(C(=O)NC1CCCC1)N(C(=O)c1snc(C(N)=O)c1N)c1ccc2c(c1)OCCO2 (stereo unspecified)	5.07%
CSC1=N/C(=C\C=C\c2cccs2)C(=O)S1	43.7%
Cc1ccc(NC(=O)c2cccc(S(=O)(=O)N3CCCc4ccccc43)c2)nc1	5.31%
CC(=O)Nc1cccc(C(=O)OCC(=O)c2ccc3c(c2)OCO3)c1	81.4% (active)
O=C(Nc1ccc(C2CC2(Cl)Cl)cc1)c1cccc([N+](=O)[O-])c1 (stereo unspecified)	54.2% (active)
O=C(NNc1ccccc1Cl)C(O)(c1cccc(C(F)(F)F)c1)c1cccc(C(F)(F)F)c1	1.97%
Cc1ccc(-c2nc3ccccc3[nH]2)cc1N	94.4% (active)
Cc1ccc(C(=O)N/C(=C/c2cccnc2)C(=O)O)cc1	-9.12%
O=c1c(-c2ccccc2)cnc2n1CCS2	4.7%
Cc1nc2nc(COc3ccccc3)[nH]n2c(=O)c1Cc1ccccc1	-6.63%
O=C(OCC(=O)N1CCCC1)c1ccco1	-6.82%
N/C(=N\OC(=O)c1cc(-c2ccccc2)nc2ccccc12)c1ccncc1	-11.9%
COCCCNC(=O)[C@H]1N2C(=O)c3ccccc3C2SC1(C)C (stereo partly specified)	-7.11%
Cc1ccccc1N1CC(c2nc3ccccc3[nH]2)CC1=O (stereo unspecified)	4.87%

Structure (SMILES)	inhibition
Cc1nc(NC(=O)c2ccc3c(c2)OCCO3)ccc1Br	87.2% (active)
O=C(Nc1ccc2sc3ccccc3c(=O)c2c1)c1ccccc1Cl	51.8% (active)
O=c1[nH]c(CCl)nc2cc(-c3ccc(Cl)cc3)sc12	63.1% (active)
O=C(Nc1ccc(N2CCOCC2)cc1)c1ccc2c(c1)OCO2	16.9%
O=C(NCc1ccccn1)c1c(O)c2c([nH]c1=O)CCCC2	53.8% (active)
CCOC(=O)CCP(=O)(O)C(O)(c1ccccc1)c1ccccc1	-5.54%
CCc1ccc(C(=O)COC(=O)c2ccco2)cc1	68.9% (active)
CCC(=NC1CC(C)(C)NC(C)(C)C1)C1=C(O)CC(C)(C)CC1=O	-2.04%
CCOc1ccc(S(=O)(=O)Nc2nc3cc(OC)ccc3s2)cc1	6.2%
CCN(CC(=O)Nc1ccc(NC(C)=O)cc1)C(=O)CSC(=S)N1CCCC1	-7.39%
COc1ccc(OC)c(CNC(=O)c2cc(=O)[nH]c3ccc(S(=O)(=O)N4CCCC4)cc23)c1	0.442%
COc1ccc(-c2sc3ccccc3c2-c2ccc(OCCN3CCOCC3)cc2)cc1	-12.1%
COc1ccccc1-c1nnc(-c2ccc(F)cc2)o1	50.3% (active)
CCc1nnc(NC(=O)c2c(O)c3c([nH]c2=O)CCCC3)s1	-5.71%
CC(=O)Nc1ccc(S(=O)(=O)N2CCC(C(=O)N[C@@H](Cc3ccccc3)C(=O)O)CC2)cc1	-6.11%
COC(=O)C(C)N=Cc1ccccc1 (stereo unspecified)	-4.82%
Cn1c(N)c(C(=O)COC(=O)C23CC4CC(CC(C4)C2)C3)c(=O)n(C)c1=O	-1.02%
CS(=O)(=O)Nc1cccc(C2=NN(C(=O)c3cccc(F)c3)C(c3cccs3)C2)c1 (stereo unspecified)	6.94%
CC(C)(C)NS(=O)(=O)c1ccc(NC(=O)C2CCCO2)cc1 (stereo unspecified)	3.51%
CC(=O)N1CCN(S(=O)(=O)c2ccc(C)c([N+](=O)[O-])c2)C1C(C)C (stereo unspecified)	2.77%
N#Cc1ccccc1NC(=O)c1ccc2c(c1)OCO2	2.46%
Cc1ccc(-n2c(C)cc(C(=O)CSc3nnc4ccccn34)c2C)cc1	-18.4%
O=C(NCCc1ccccc1)C1CC1	-1.24%
Cc1ccc2cc(/C=N/Nc3ccc(C(=O)O)cc3)c(Cl)nc2c1	-6.79%

Structure (SMILES)	inhibition
C=CCNC(=O)c1cc(-c2ccccc2O)on1	-13.1%
Cc1cc(O)c(NC(=O)c2ccc(C)c([N+](=O)[O-])c2)cc1C	-7.98%
C/C(=N\NC(=O)CNC(=O)C(c1ccccc1)c1ccccc1)c1ccc(C)cc1	-4.66%
O=C(Oc1ccc(C(=S)N2CCOCC2)cc1)c1ccc(F)cc1	2.03%
COc1ccccc1-c1nc(C(F)(F)F)c(OC)o1	-6.4%
Cc1cccc(NC(=O)Nc2ccc3c(c2)OCO3)n1	17%
O=[N+]([O-])c1ccc2nc(-c3ccccn3)[nH]c2c1	70.4% (active)
Cc1noc(C)c1COc1ccc2ccc(=O)oc2c1	-8.22%
COc1ccc(C(=O)OCC(=O)c2cc(C)n(CC3CCCO3)c2C)cc1[N+](=O)[O-] (stereo unspecified)	-9.42%
Cc1csc(NC(=O)c2ccc(C)s2)n1	0.528%
N#Cc1ccc(OCc2nnc(-c3ccc([N+](=O)[O-])cc3)o2)cc1	-0.787%
O=C(Nc1ccc(N2CCOCC2)cc1)c1cccc(S(=O)(=O)N2CCOCC2)c1	8.65%
C=CCN(c1ccc(C(=O)Nc2cc(C)cc(C)c2)cc1)S(C)(=O)=O	6.36%
CCOc1ccc(Oc2nc(C)cc(OC)n2)nn1	-1.32%
Clc1ccccc1SCc1nc2ccccc2[nH]1	35.5%
Cc1ccc(S(=O)(=O)N2CCN(c3ncnc4ccccc34)CC2)cc1	0.743%
Cc1cc(C(=O)Cn2cnc3cc([N+](=O)[O-])ccc3c2=O)c(C)n1CC1CCCO1 (stereo unspecified)	1.73%
COc1ccc(CC(=O)OC(C)C(=O)Nc2ccc(S(N)(=O)=O)cc2)cc1 (stereo unspecified)	0.778%
CCOC(=O)c1ccc(NC(=O)c2cc(=O)[nH]c3ccccc23)cc1	4.62%
COc1cc(C(=O)NCc2nnc(SCC(=O)Nc3nc4ccc(C)cc4s3)o2)cc(OC)c1OC	3.97%
Cc1ccc(-c2ccc(/C=C(\C#N)C(N)=S)o2)c([N+](=O)[O-])c1	2.25%
CN(Cc1ccc(F)cc1Cl)S(=O)(=O)c1cccs1	-5.99%
COCCn1c(SC(C)C(=O)NC2CC2)nnc1-c1cccc(C)c1 (stereo unspecified)	1.39%
COC(=O)c1sccc1NS(=O)(=O)c1ccc(F)cc1F	6.45%

Structure (SMILES)	inhibition
COc1cc(OC)cc(/C(N)=N/O)c1	0.905%
CNC(=S)N/N=C/c1ccc(N2CCOCC2)s1	12.6%
COc1cc(/C=N/Nc2nc3ccccc3s2)ccc1O	81.9% (active)
O=C(COC(=O)c1ccncc1)Nc1ccc2c(c1)OCO2	-10.3%
COc1cc(C2/C(=C(\O)c3ccc4c(c3)CC(C)O4)C(=O)C(=O)N2Cc2ccco2)ccc1O (stereo unspecified)	2.43%
CCNC(=S)N1CCN(CCN=CC2=C(O)CC(C)(C)CC2=O)CC1	-0.44%
O=C(Nc1nnc(Cc2ccccc2)s1)c1cnccn1	3.97%
COc1ccccc1-c1nnc(NC(=O)c2ccc3ncsc3c2)o1	4.87%
CCOC(=O)CSc1nnc(-c2cccc(Br)c2)o1	-6.07%
COC(=O)[C@H](CC(C)C)NC(=O)N1CCCCC1C (stereo partly specified)	1.79%
Cc1cc(C(=O)Nc2nnc(C3CC3)s2)c(C)s1	77% (active)
Cc1cccc(OCC(=O)Nc2ccc(NC(=O)c3ccco3)c(C)c2)c1	7.42%
COc1cc(S(=O)(=O)N2CCN=C2c2ccccc2)ccc1Cl	-10%
O=S(=O)(c1cccc(-c2nnc(SC(F)F)n2-c2ccccc2)c1)N1CCCCC1	1.56%
CCSc1nc2c(c(=O)[nH]1)C(c1cccnc1)C(C(=O)OC(C)C)=C(C)N2 (stereo unspecified)	11%
O=C(NCc1cccnc1)c1cccnc1Sc1ccc(Cl)cc1	2.66%
Cc1c(-c2ccccc2)n[nH]c1C(=O)N=Nc1c(O)[nH]c2ccccc12	84.6% (active)
COc1ccc(-c2csc(Cc3nc(O)cs3)n2)cc1	23.1%
c1ccc2sc(NN=C3CCCC3)nc2c1	82.2% (active)
CC(C)(C)c1ccc(NC(=O)NCc2ccco2)cc1	90.7% (active)
Cc1ccc(Nc2ncnc3c2cnn3C)c(C)c1	-0.763%
Cc1cc(C)c(OCC(=O)N(Cc2cccs2)C2CCS(=O)(=O)C2)c(C)c1 (stereo unspecified)	0.829%
CC1Cc2ccccc2N1C1=CC(=O)CC(C)(C)C1 (stereo unspecified)	-3.44%
c1ccc(Nc2nc(-c3ccncc3)cs2)nc1	85.5% (active)
